Assay results reported in the supplement of paper PMC7156485.
± gives the standard deviation of the averaged measurements.

Legend:
Settings in all cases: concentration: 10 µM; 24 h
HCC1569 [1] = assay: cell number relative to DMSO (% of DMSO); higher = more cells (less growth inhibition / toxicity)
Summary of the method: (§1)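 Treatment: HCC1569 and TDF cells, 800 per well in 384-well plates with RPMI and 10% FBS, were given compounds at 10 µM for 24 h at 37 °C, in triplicate. Readout: after 3.7% formaldehyde fixation, cells were stained with a rabbit anti-H1.0 antibody, an AlexaFluor 647 secondary and DAPI. Reported values are H1.0 nuclear intensity or cell number as percent of the plate control, taken as the median of replicates, with positional smoothing for HCC1569.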

TDF [2] = assay: as above
Summary of the method: as §1

TDF [3] = assay: H1.0 immunofluorescence intensity relative to DMSO (% of DMSO); higher = stronger H1.0 induction, active = 120 or more
Summary of the method: as §1

HCC1569 [4] = assay: H1.0 immunofluorescence intensity relative to DMSO (% of DMSO); higher = stronger H1.0 induction, active = 140 or more
Summary of the method: as §1
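Throughout, for H1.0 immunofluorescence intensity relative to DMSO: TDF is a line of transformed human dermal fibroblasts of mesenchymal origin.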
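Throughout, for cell number relative to DMSO: TDF denotes transformed human dermal fibroblasts of mesenchymal origin.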

Row | SMILES | cell number (HCC1569 [1]) | cell number (TDF [2]) | H1.0 immunofluorescence intensity (TDF [3]) | H1.0 immunofluorescence intensity (HCC1569 [4])
1 | Fc1ccc(-c2c3cccc(C(F)(F)F)c3nn2Cc2ccc(F)cc2Cl)cc1 | 100 | 95.3 | 92.3 (inactive) | 102 (inactive)
2 | CCC1C(=O)N(C)c2cnc(Nc3ccc(C(=O)NC4CCN(C)CC4)cc3OC)nc2N1C1CCCC1 (centres undefined) | 27.1 | 32.4 | 157 (active) | 136 (inactive)
3 | CC(=O)OC1C(=O)C2(C)C(O)CC3OCC3(OC(C)=O)C2C(OC(=O)c2ccccc2)C2(O)CC(OC(=O)C(O)C(NC(=O)c3ccccc3)c3ccccc3)C(C)=C1C2(C)C (centres undefined) [Taxol] | 60.2 ± 4.1 | 10.1 ± 1.7 | 174 (active) | 132 (inactive)
4 | CCOC(=O)C=C(C)C=CC=C(C)C=Cc1c(C)cc(OC)c(C)c1C [Etretinate] | 104 | 97.6 | 101 (inactive) | 115 (inactive)
5 | N=C1SC(=Cc2ccc(-c3ccc4c(c3)C(=O)NC4=O)o2)C(=O)N1c1ccc(Br)cc1 [Bioymifi] | 94.2 | 67.9 | 96.5 (inactive) | 277 (active)
6 | Cl.O=C(O)C1=CCNCC1 [Isoguvacine hydrochloride] | 106 | 108 | 106 (inactive) | 98.2 (inactive)
7 | Cc1ccc2c(c1)C(N1CCN(C)CC1)=Nc1cccnc1N2 | 103 | 102 | 89.8 (inactive) | 99 (inactive)
8 | CC(C(=O)O)c1ccc2c(c1)Cc1cccnc1O2 (centres undefined) [Pranoprofen] | 98.6 | 94.7 | 103 (inactive) | 102 (inactive)
9 | OCc1ccc(-c2nn(Cc3ccccc3)c3ccccc23)o1 | 102 | 106 | 98.9 (inactive) | 106 (inactive)
10 | CCCCCCCCCCCCCCCCCCCCCC(=O)O [Docosanoic acid] | 101 | 104 | 101 (inactive) | 101 (inactive)
11 | CCCCCC=CCC=CCCCCCCCCC(=O)O [10(Z),13(Z)-Nonadecadienoic acid] | 98.3 | 96.2 | 109 (inactive) | 103 (inactive)
12 | CCc1cc(Cl)c(OC)c(C(=O)NCC2CCCN2CC)c1O.Cl (stereo not drawn) [S-(-)-Eticlopride hydrochloride] | 102 | 110 | 103 (inactive) | 97.8 (inactive)
13 | COC(=O)C1=C(C)NC(C)=C(C(=O)OCC(C)C)C1c1ccccc1[N+](=O)[O-] (centres undefined) [Nisoldipine] | 94.9 | 104 | 89.9 (inactive) | 116 (inactive)
14 | Nc1nc(Cl)nc2c1ncn2C1OC(CO)C(O)C1O (centres undefined) [2-Chloroadenosine] | 99.3 | 119 | 87.8 (inactive) | 89 (inactive)
15 | CC1=NC(=NNc2cc(S(=O)(=O)[O-])c3cc([N+](=O)[O-])cc(S(=O)(=O)[O-])c3c2)C(COP(=O)([O-])[O-])=C(C=O)C1=O.[Na+].[Na+].[Na+].[Na+] [PPNDS tetrasodium] | 104 | 115 | 91 (inactive) | 100 (inactive)
16 | CC(C)(C)c1ccc(C(O)CCCN2CCC(C(O)(c3ccccc3)c3ccccc3)CC2)cc1 (centres undefined) [Terfenadine] | 92.7 ± 3.6 | 97.9 ± 12 | 107 (inactive) | 126 (inactive)
17 | COC(=O)C1=C(C)NC(C)=C(C(=O)OCCN2CCN(C(c3ccccc3)c3ccccc3)CC2)C1c1cccc([N+](=O)[O-])c1 (centres undefined) [Manidipine] | 106 | 109 | 90.4 (inactive) | 111 (inactive)
18 | CC(C)(C#N)c1ccc(N2C(=O)OCc3cnc4ccc(-c5cnc6ccccc6c5)cc4c32)cc1 | 59.8 | 44.1 | 101 (inactive) | 206 (active)
19 | O=C1Nc2ccc(Br)cc2C1=Cc1cc2c([nH]1)CCCC2 [VEGF Receptor 2 Kinase Inhibitor II] | 94 | 114 | 76.2 (inactive) | 190 (active)
20 | CN(C)C1C(=O)C(C(N)=O)=C(O)C2(O)C(=O)C3=C(O)c4c(O)ccc(Cl)c4C(O)C3CC12.Cl (centres undefined) [Demeclocycline hydrochloride] | 96.2 | 96.5 | 99.7 (inactive) | 104 (inactive)
21 | O=C(OC12CC3CC(CC(C3)C1)C2)c1ccc(NCc2cc(O)ccc2O)cc1 [1-adamantyl 4-[(2,5-dihydroxybenzyl)amino]benzoate] | 8.48 | 62.1 | 120 (inactive) | 109 (inactive)
